Screening data as filed in PubChem.
GRIN3A LBD mod: modulators (binders) of human NR3A ligand-binding domain | NR3A LBD differential scanning fluorimetry, Tm shift; 0% = protein alone, 100% = glycine-bound protein | Tm shift relative to glycine control, % at 25 µM | hit rate 2.5% among 340,000 | AID 1259313;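 active = melting temperature shift of at least 10% of the positive control shift, at one fixed dose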
ADAM17 inh: ADAM17 inhibition, QFRET primary screen; recombinant ADAM17, EDANS/DABCYL FRET peptide cleavage; AID 720648; hit rate 0.83% among 370,000; inhibition, % at 6.95 µM; P78536;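 active = inhibition above the mean of compounds lying between control limits plus 3 SD, set per campaign, cut at about 8.5% in these data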
HGIII-sPLA2 inh: Inhibits HGIII-sPLA2 liposome hydrolysis, primary screen; hit rate 0.56% among 370,000; QFRET BODIPY PC-A2 liposome hydrolysis, fluorescence; inhibition, % at 12.2 µM; Q9NZ20; AID 743126;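 active = inhibition above mean plus 3 SD of compounds lying within the high and low control bounds, cut at about 19% in these data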
Target sequence (Q9NZ20 whole entry, looked up): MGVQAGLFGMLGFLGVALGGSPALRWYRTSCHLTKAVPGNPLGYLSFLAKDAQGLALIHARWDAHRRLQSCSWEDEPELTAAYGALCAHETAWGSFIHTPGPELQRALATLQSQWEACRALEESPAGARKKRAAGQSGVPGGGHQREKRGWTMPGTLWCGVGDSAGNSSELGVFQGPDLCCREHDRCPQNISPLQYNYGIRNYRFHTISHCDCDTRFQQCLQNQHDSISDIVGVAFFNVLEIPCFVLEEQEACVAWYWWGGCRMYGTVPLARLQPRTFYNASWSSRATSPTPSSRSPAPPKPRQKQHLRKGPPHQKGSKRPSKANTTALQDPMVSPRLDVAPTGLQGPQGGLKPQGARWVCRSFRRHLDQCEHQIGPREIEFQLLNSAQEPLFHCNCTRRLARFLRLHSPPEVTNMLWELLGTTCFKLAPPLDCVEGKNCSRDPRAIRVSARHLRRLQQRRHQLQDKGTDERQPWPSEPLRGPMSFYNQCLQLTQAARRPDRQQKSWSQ
FAS-TE inh: blocks the thioesterase domain of human fatty acid synthase. recombinant FAS-TE, OMFH fluorogenic substrate, fluorescence endpoint. inhibition, % at 15 µM. hit rate 0.67% among 360,000. AID 602261;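 active = compounds whose normalised, plate-corrected inhibition of enzyme fluorescence in the single-dose primary screen is 50% or more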
ADAM10 inh: inhibitors of human ADAM10 | AID 720582 | recombinant ADAM10, EDANS/DABCYL FRET peptide cleavage, 3 h | hit rate 0.62% among 370,000 | inhibition, % at 7 µM | O14672;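 active = inhibition above a per-campaign cutoff equal to the mean of compounds falling between control-based bounds plus 3 SD, cut at about 20% in these data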
FAS-TE inh conf: FAS thioesterase (human) inhibition, confirmation; shares compounds with FAS-TE inh; recombinant FAS-TE, OMFH fluorogenic substrate, fluorescence; inhibition, % at 15 µM; hit rate 45% among 2,300;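 active = compounds inhibiting the enzyme by at least 50% at 15 µM in any one of the replicates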
Large screens that a line does not name were inactive (follow-up assays come after a bar, where shown). This is a sample that favours compounds with a hit; in the whole collection about 4.3% have one here.

O=C(Nc1ccc2c(c1)OCCO2)C(c1cc2ccccc2o1)N1CCN(c2ccc(C(F)(F)F)cn2)CC1 (configuration not stated)	FAS-TE inh 55 (no result: GRIN3A LBD mod) | FAS-TE inh conf inactive
c1ccc2cc(Cn3ccc4ccc(-c5ccc6ccn(Cc7ccc8ccccc8c7)c6c5)cc43)ccc2c1	none (no result: GRIN3A LBD mod, FAS-TE inh)
COC(=O)N1Cc2ccnnc2CC1c1ccccc1-c1ccc(F)cc1 (configuration not stated)	none (no result: GRIN3A LBD mod, FAS-TE inh)
Cc1c(CCO)c(=O)[nH]n1S(=O)(=O)c1ccc(Cl)cc1Cl	none
Cc1ccccc1CS(=O)(=O)c1nnc([C@H](Cc2ccccc2)NC(=O)OC(C)(C)C)o1	FAS-TE inh 64 | FAS-TE inh conf 27
CC(C)(C)OC(=O)/C=C/[C@@H](CCCCl)Sc1ccc(C(C)(C)C)cc1	none (no result: GRIN3A LBD mod, FAS-TE inh)
O=C1C(NC(=O)N2c3ccccc3C=Cc3ccccc32)CCCCN1Cc1cccc(Cl)c1 (configuration not stated)	none (no result: GRIN3A LBD mod, FAS-TE inh)
O=C(Nc1cccc([N+](=O)[O-])c1)Nc1ccc2c(c1)CCC2	GRIN3A LBD mod 34, FAS-TE inh 53 | FAS-TE inh conf inactive
O=C(OC12CCCN(C1)/C(=C/c1ccncc1)C2)c1ccc(F)cc1 (configuration not stated)	none (no result: GRIN3A LBD mod, FAS-TE inh)
O=C(Cn1c(=O)c2cccn2c2cccnc21)NCCCN1CCN(c2ccc(Cl)cc2)CC1	none (no result: GRIN3A LBD mod, FAS-TE inh)
Cc1nc(N2CCN(c3ccccn3)CC2)c2c(C)c(C(=O)Nc3c(F)cc(F)cc3Br)sc2n1	none
CCOc1ccc(S(=O)(=O)c2c(C(=O)c3ccccc3)cnc3cc4c(cc23)OCCO4)cc1	FAS-TE inh 80 | FAS-TE inh conf inactive
COC(=O)[C@H](Cc1ccccc1)NP(=O)(OC)[C@@H](C)NC(=O)OCc1ccccc1 (some centres not stated)	none (no result: GRIN3A LBD mod, FAS-TE inh)
CC1C(=O)CC(c2ccc([N+](=O)[O-])cc2)NC1c1ccc([N+](=O)[O-])cc1 (configuration not stated)	FAS-TE inh 52 | FAS-TE inh conf inactive
COc1ccccc1C(=O)N1CCCC(c2nc(-c3cccs3)no2)C1 (configuration not stated)	none (no result: GRIN3A LBD mod, FAS-TE inh)
Cc1cccc(OCC(=O)N/N=C/c2cc([N+](=O)[O-])ccc2N2CCOCC2)c1	FAS-TE inh 66 | FAS-TE inh conf 57
COc1ccc(NC(=O)C(=O)N/N=C/c2cc(C)n(-c3cccc(Cl)c3Cl)c2C)c(OC)c1	FAS-TE inh 63 | FAS-TE inh conf inactive
Cc1cc([N+](=O)[O-])nn1CC(=O)N/N=C/c1ccccc1Br	FAS-TE inh 63 | FAS-TE inh conf 68
CCC[C@H]1[C@@H](NC(=O)C2CCCCC2)CC[C@@]23CCCN2C(=O)CCC[C@@H]13	none (no result: GRIN3A LBD mod, FAS-TE inh)
O=S(=O)(c1ccccc1)N1CCN(S(=O)(=O)c2ccc(F)cc2)CC1	none
COc1ccc([N+](=O)[O-])cc1C(=O)NCCOc1ccc(Cl)cc1	FAS-TE inh 62.7 | FAS-TE inh conf 68.3
CN(CCc1ccccc1)C(=O)c1ccc(NC(=O)Cc2cccc(NC(=O)C3CCN(S(=O)(=O)c4cccc([N+](=O)[O-])c4)CC3)c2)cc1	GRIN3A LBD mod 10, FAS-TE inh 55 | FAS-TE inh conf inactive
COc1ccc(-c2nnc(SCC(=O)Nc3ncc(C(F)(F)F)cc3Cl)n2CC(C)C)cc1	FAS-TE inh 79 | FAS-TE inh conf 81
O=C(C1CCCCC1)n1ccc2ccc(-c3ccc4ccn(Cc5ccccc5)c4c3)cc21	none (no result: GRIN3A LBD mod, FAS-TE inh)
COC(=O)c1cc(C(=O)OCC(=O)NC2CCCC2)cc([N+](=O)[O-])c1	FAS-TE inh 61 | FAS-TE inh conf 64
Cc1ccccc1-c1nc2sc(C)c(C)c2c(=O)o1	FAS-TE inh 53 | FAS-TE inh conf inactive
COc1ccccc1NS(=O)(=O)c1ccc(N/N=C/C=C/c2ccccc2[N+](=O)[O-])c([N+](=O)[O-])c1	FAS-TE inh 61 | FAS-TE inh conf inactive
CCc1cccc2cc3c(N)c(C(=O)Nc4ccc(S(=O)(=O)N5CCCC5)cc4)sc3nc12	none
O=C(CCC(=O)Nc1ccc(F)cc1)N/N=C/c1cc([N+](=O)[O-])ccc1O	FAS-TE inh 56 | FAS-TE inh conf 65
COc1ccc(C2C(C(=O)Nc3cc(OC)c(OC)c(OC)c3)CCC(=O)N2c2ccc(OC)cc2)cc1 (configuration not stated)	none (no result: GRIN3A LBD mod, FAS-TE inh)
C[C@@H]1CN(C(=O)OC(C)(C)C)CCN1c1ccc(N2CC[C@@H](O)C2)c(C#N)c1	none (no result: GRIN3A LBD mod, FAS-TE inh)
COc1ccc(C(C(=O)NC2CCCC2)N(C(=O)c2snc(-c3ccc(F)cc3)c2N)c2ccc(OC)cc2)cc1 (configuration not stated)	FAS-TE inh 59 | FAS-TE inh conf inactive
Cc1cc(C)cc(C(=O)OCCCN(C)C2CN(Cc3cn(Cc4ccc([N+](=O)[O-])cc4)nn3)S(=O)(=O)C2)c1 (configuration not stated)	none (no result: GRIN3A LBD mod, FAS-TE inh)
O=[N+]([O-])c1c(Nc2ccc(O)cc2)cc(Cl)c2nonc12	FAS-TE inh 60 | FAS-TE inh conf 44
Cc1ccc(Nc2nnc(SCC(=O)N(C)C3CCS(=O)(=O)C3)s2)cc1 (configuration not stated)	none
CN(C(=O)CCn1nnc(-c2cccs2)n1)C1CCCCC1	none (no result: GRIN3A LBD mod, FAS-TE inh)
COC(=O)c1ccc(Cn2ccc3ccc(-c4ccc5ccn(C(=O)c6cccc(OC)c6)c5c4)cc32)cc1	none (no result: GRIN3A LBD mod, FAS-TE inh)
CN(C)S(=O)(=O)c1ccc(N2CCCC2)c(C(=O)Nc2nc3c(ccc4ccccc43)s2)c1	FAS-TE inh 92 | FAS-TE inh conf inactive
O=[N+]([O-])c1cc(CS(=O)(=O)Oc2ccc(Cl)cc2)c(O)c([N+](=O)[O-])c1	FAS-TE inh 57 | FAS-TE inh conf 68
COC(=O)[C@]12C[C@H](CC(=O)N3CCN(C(=O)c4ccco4)CC3)C(=O)N(CCc3ccc(OC)c(OC)c3)C1=C[C@H](C(C)C)O[C@@H]2C1CC1	none (no result: GRIN3A LBD mod, FAS-TE inh)
O=C(Cc1ccccc1)NCC(=O)OCC(=O)c1cccc([N+](=O)[O-])c1	none
CCOC(=O)c1ccc(Nc2ncnc3nc[nH]c23)cc1	none
O=S1(=O)c2ccc(Br)cc2OC[C@@H](Cc2ccccc2)N1Cc1cn(Cc2ccc(C(F)(F)F)cc2)nn1	none (no result: GRIN3A LBD mod, FAS-TE inh)
O=C(Cn1cnc([N+](=O)[O-])n1)N/N=C/c1cc(Cl)ccc1O	FAS-TE inh 79 | FAS-TE inh conf 88
O=C(Cn1nnc(N2CCOCC2)n1)NN=Cc1ccccc1Cl	none (no result: GRIN3A LBD mod, FAS-TE inh)
c1cncc(Cc2cc3ccccc3[nH]2)c1	none
CCc1ccc(C2(O)CC(C(F)(F)F)=NN2C(=O)Cc2ccc([N+](=O)[O-])cc2)cc1 (configuration not stated)	FAS-TE inh 52 | FAS-TE inh conf inactive
